Experimental data published in article PMC4336329 (PLoS ONE, 2015).
Among all 310,000 compounds or so, about 14,000 (4.5%) showed an effect of 50% or more. Effects have a minus sign here. The list comes from a sample in which strong results are over-represented; it also holds similar structures and randomly drawn compounds.

target: human ether-à-go-go-related gene (hERG) potassium channel (human, UniProt Q12809); test: primary screen, population patch clamp on CHO cells stably expressing hERG; higher = less effect of the substance
Sequence (Q12809 whole entry, looked up): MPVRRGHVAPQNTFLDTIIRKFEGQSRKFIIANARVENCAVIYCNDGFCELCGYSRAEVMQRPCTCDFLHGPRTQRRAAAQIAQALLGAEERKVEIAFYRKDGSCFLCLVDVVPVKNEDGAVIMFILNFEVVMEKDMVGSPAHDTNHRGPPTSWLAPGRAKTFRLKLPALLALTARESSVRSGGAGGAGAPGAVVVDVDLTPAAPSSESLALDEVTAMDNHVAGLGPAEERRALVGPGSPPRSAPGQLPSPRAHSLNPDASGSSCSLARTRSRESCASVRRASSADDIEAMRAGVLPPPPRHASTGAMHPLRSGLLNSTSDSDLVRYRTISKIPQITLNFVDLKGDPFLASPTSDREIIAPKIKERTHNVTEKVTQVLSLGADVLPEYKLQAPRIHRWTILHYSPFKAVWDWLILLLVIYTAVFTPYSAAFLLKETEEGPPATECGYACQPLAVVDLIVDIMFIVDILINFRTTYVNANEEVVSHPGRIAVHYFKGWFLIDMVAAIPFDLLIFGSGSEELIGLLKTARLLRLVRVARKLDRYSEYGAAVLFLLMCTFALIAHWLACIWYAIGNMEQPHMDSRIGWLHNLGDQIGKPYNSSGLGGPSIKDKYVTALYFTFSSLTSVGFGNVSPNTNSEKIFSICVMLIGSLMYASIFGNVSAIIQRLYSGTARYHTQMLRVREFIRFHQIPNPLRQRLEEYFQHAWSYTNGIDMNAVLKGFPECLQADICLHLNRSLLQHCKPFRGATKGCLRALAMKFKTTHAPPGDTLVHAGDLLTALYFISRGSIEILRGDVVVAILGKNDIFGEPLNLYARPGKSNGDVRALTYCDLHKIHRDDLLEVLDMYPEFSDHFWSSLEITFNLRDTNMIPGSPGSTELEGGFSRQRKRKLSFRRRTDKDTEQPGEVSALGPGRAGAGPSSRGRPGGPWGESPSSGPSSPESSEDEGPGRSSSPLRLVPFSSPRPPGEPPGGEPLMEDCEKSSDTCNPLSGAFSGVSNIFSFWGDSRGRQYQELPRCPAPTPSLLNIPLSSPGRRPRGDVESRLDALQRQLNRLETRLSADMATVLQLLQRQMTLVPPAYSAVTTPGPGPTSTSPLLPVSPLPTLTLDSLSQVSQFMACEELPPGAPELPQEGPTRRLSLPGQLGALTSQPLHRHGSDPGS
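Also: peak tail current of the secondary pulse compared with the same well before compound.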

| Structure (SMILES) | hERG current change (%, negative = inhibition) at 10uM |
| --- | --- |
| Cc1ccccc1-c1nc(CN2CCC(C(=O)NCCN3CCOCC3)CC2)c(C)o1 | -11.4% |
| Cc1ccc(CN(CC(=O)NCc2ccc3c(c2)OCO3)C(=O)c2csnn2)cc1 | -50.5% |
| CCOC(=O)C(C)Oc1ccc2c(C)cc(=O)oc2c1C(C)=O (stereo not shown) | -13.8% |
| Cc1ccc(NC(=O)c2ccc(Cl)cc2[N+](=O)[O-])nc1 | 6.4% |
| Cc1cc(C)n(-c2nc(C)nc(N)n2)n1 | 10.3% |
| O=C(CCCc1nc2ccccc2s1)N1CCN(c2ccccc2F)CC1 | -31.3% |
| Cc1ncc(C(=O)O)c(C(=O)O)c1N | 13.4% |
| CS(=O)(=O)c1ccc(N2CCOCC2)c(S(C)(=O)=O)c1 | -5.39% |
| O=C(Nc1ccc(N2CCN(C(=O)c3ccccc3)CC2)c(Cl)c1)c1ncn[nH]1 | -5.79% |
| O=C(Nc1ccc(C2=NCCN2)cc1)c1ccc(C(=O)Nc2ccc(C3=NCCN3)cc2)c([N+](=O)[O-])c1 | 20.1% |
| CC1(C)C2C/C(=N\O)C(C)(/[N+]([O-])=C/c3cccc([N+](=O)[O-])c3)CC21 (stereo not shown) | -10.7% |
| CCCC(C)NC(=O)C1CCN(S(=O)(=O)c2ccccc2)CC1 (stereo not shown) | -12% |
| O=C(C[n+]1cc(-c2ccc(Cl)cc2)n2c1CCC2)Nc1nc(-c2ccccc2)cs1.[Cl-] | -0.843% |
| Cl.N=c1sccn1CC(=O)Nc1ccc(Cl)c(S(=O)(=O)N2CCOCC2)c1 | -50.4% |
| Cc1csc(NC(=O)CSc2ccc(-c3ccccc3)nn2)n1 | -66.9% |
| CCCn1c(=O)c(C(=O)NCc2ccncc2)c(O)c2ccccc21 | -63% |
| O=S(=O)(c1cccc(F)c1)N1CCCN(c2ccc(C(F)(F)F)cn2)CC1 | -27.3% |
| Cc1cccc(Cn2c(N3CCN(C)CC3)nc3c2c(=O)[nH]c(=O)n3C)c1 | -50.7% |
| CC1CCc2nc3ccc(S(=O)(=O)N4CCC(C(=O)NCc5ccccc5Cl)CC4)cc3c(C(=O)O)c2C1 (stereo not shown) | 7.04% |
| O=C(c1ccccn1)N(Cc1ccco1)C1(C(=O)NC2CCCCC2)CCCCC1 | 10.9% |
| COc1ccc(C2C(CN3CCOCC3)C(=O)N2c2ccccc2)cc1 (stereo not shown) | 9.52% |
| COc1ccc(CC(=O)Nc2sc3c(c2C#N)CC(C)(C)NC3(C)C)cc1OC | -3.63% |
